The values that follow come from the supplement of paper PMC11417369.

Over roughly 25,000 sequences, “ln(normalized median fluorescence intensity)” has its median near 9.7; the highest 2% begin near 11. Only a selection was taken, and the highest values are over-represented in it overall.

The subject of the test is PfAP2-HC AP2 domain (GST-tagged). Kind of test: gcPBM binding intensity (ln(normalized median fluorescence intensity)); higher = stronger DNA binding. The method in brief: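 Binding of GST-tagged P. falciparum DNA-binding domains, expressed in E. coli and used at about 25 μg on average, was carried out for 1 h in 1× PBS containing 1% milk, 0.2 mg/ml BSA, 0.5% salmon testes DNA and 0.03% Triton X-100. The target was an Agilent 4 × 180k array of primer-extended double-stranded 36-bp intergenic genomic probes plus negative controls, read with Alexa488 anti-GST antibody at 488 nm. Binding intensity is the highest Masliner-normalised natural-log median intensity across replicate spots of either probe orientation.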
For “AAAAAATAAATAAACATAAATAAATAAATAAATATA [XGTACX_negctrl_site340]”, the “gcPBM binding intensity (ln)” value is 9.73.
With “ATGAAAAAATTTATATGTACTTAAAATATAATCATA [XGTACX_site1228]” the figure was 9.33.
With “TATACACCCGGACACACACACATATATATATATATA [CACACA_site5030]” the figure was 10.3.
Then “AAAAAAGGAAAAGATACACACCGTAAATTAAAATTT [CACACA_site5908]”, with 10.2.
Regarding “AATTATATATTATAATGTACATATATATAACTATAC [XGTACX_site1865]”, the “gcPBM binding intensity (ln)” value was 9.67.
Then “TATAAATACATCCTATACTTCTCTTTTACAGTTTTA [CACACA_negctrl_site1283]”, with 9.62.
With “TGAATATTTCTATATACACACATATATATATATATA [CACACA_site3451]”, the “gcPBM binding intensity (ln)” value was found to be 9.74.
Regarding “AAATTGAGACAACAGGTGCATATAAATATACAGTGT [GTGCAC_site9634]”, the “gcPBM binding intensity (ln)” value came out at 9.79.
Then “TGCATATGCATTATTTGTACATATGTAGATAATTAT [XGTACX_site6930]”, with 9.63.
With “GAAAAGTATAAAAAACGTACAAGTTTTATTTTCACA [XGTACX_site4604]” the figure was 9.58; with “TATACACCCAGACACACACACACACCCAAAAAAAAA [CACACA_site497]”, 10.9; with “AAAAATATAAACTGCACACACACAAAAAAAGAAAAA [CACACA_site648]”, 10.8.
With “AAGTATTACAACCACACACACACCTATATATTATAT [CACACA_site4158]” the figure was 10.6; with “TAGAATAATCCTTACACACACACACCCACGAATAAA [CACACA_site483]”, 10.5.
Regarding “GAATTTCAACAAAGTAGTACATTTTATAGTAATTGG [XGTACX_site2319]”, the “gcPBM binding intensity (ln)” value turned out to be 9.48.
With “AAAATATATTAAGGCACACACATACAGATATATATA [CACACA_site5951]” the figure was 11.1; with “TAATTATGCGGACACACACACACACCCAACTAAAAA [CACACA_site5427]”, 10.9.
Then “AAGCATACATCAAGCACACACACACCCACAGAGACA [CACACA_site4362]”, with 10.5; and “TTTATTTATTAAGAATGTACATGTATTTGTTAAATA [XGTACX_site4465]”, with 9.4; and “TATACGCAGAAACACACACACATACACCCACATACA [CACACA_site1723]”, with 10.6.
On to “ATATAATTATAAAATAAACACACATATATATTTATA [CACACA_site8039]”, for which the “gcPBM binding intensity (ln)” value was found to be 9.91.
Regarding “AATTTAACCACTAAAAGTACACACATATATACATAT [XGTACX_site8352]”, the “gcPBM binding intensity (ln)” value is 10.1.
Then “AATATAAAAATGTTTACACACACACCGAAATATATT [CACACA_site8800]”, with 11.2; and “AAGAAAAAAAAAATTACACACTGCGCAGATACACAA [CACACA_site1289]”, with 9.86.
Take “TACGTAAAAATAATACGTACATATATTTATAGAAAA [XGTACX_site4959]”: the “gcPBM binding intensity (ln)” value was determined as 9.71.
Consider “AACATTCTATGTTGCACACAAAGAGAAAAATTTATT [CACACA_site3995]”, for which the “gcPBM binding intensity (ln)” value is 9.78.
With “GCAAAATAAAGAAGCACACAAAAATGAAATATATAT [CACACA_site3651]”, the “gcPBM binding intensity (ln)” value came out at 9.96.
Then “ATAATACCCAAGCACACACACACACCGATATATATA [CACACA_site8344]”, with 11.3.
Then “TTTTTTTTTTTGGTTACACACATTTGTATATTCTCA [CACACA_site134]”, with 9.89; and “AAAAAAAAAAAAAACATACACACAAATATATACATA [CACACA_site4010]”, with 10; and “CATATACACGAACACACACACATATAAATAAATATA [CACACA_site6379]”, with 10.6.
Then TATATATAATACAGTATGCACTATTTTTATTAAAAA, with 9.41; and “ATATTTATTTATAATTGTACTAATAATATATTTTAA [XGTACX_site587]”, with 9.51; and “ACATGTGAACATTCAATGCACACGATGTAATTATAC [CACACA_site14]”, with 9.84.
As for “AAATAAATTAAAATAAATTAAATTAAATTAGCATTA [GTGCAC_negctrl_site531]”, the “gcPBM binding intensity (ln)” value was 9.52.
Then “AAAAAACAGACATACACACACACACCCATATATATA [CACACA_site3392]”, with 10.8; and “TAGGGATTATACCACACACACATACACATAAATATA [CACACA_site3178]”, with 10.3; and “TTTATTAATAAACACACACACACACCCAAAATAAAA [CACACA_site7966]”, with 11.
As to “GAAAAATTAAAACCTACACACACATTTAAAAAAAAA [CACACA_site9005]”, the “gcPBM binding intensity (ln)” value is 11.
“AACATATTAATGTACACACACCCACGCACAAACAAA [CACACA_site7320]”: the “gcPBM binding intensity (ln)” value was 10.4.
Then “ATGATACATAAAGAATATAAAACATGAAATATAATA [CACACA_negctrl_site1461]”, with 9.79.
Consider TATATATTTTTATGTGTGCACTGTTTCATAAAAGAA, for which the “gcPBM binding intensity (ln)” value amounted to 9.61.
With “TATATAAATATACATTGTACTCAACATTTTCATTAA [XGTACX_site3690]” the figure was 9.62; with “ATGCATAAAAGAAATACACACATAAATATATAAATA [CACACA_site2163]”, 9.99.
As for “TAAACAGACATATAAACACACATACATACATACATA [CACACA_site7215]”, the “gcPBM binding intensity (ln)” value was 10.2.
Consider “AAAAAAAAAAGACACACACACACATACACATACATA [CACACA_site7362]”, for which the “gcPBM binding intensity (ln)” value was 11.1.
Regarding “CATATACATAGACACACACACACATAAATAAATATA [CACACA_site6749]”, the “gcPBM binding intensity (ln)” value worked out at 10.4.
For “ATATAACAGAAACACACACACATATATATATATTAT [CACACA_site4140]”, the “gcPBM binding intensity (ln)” value is 11.3.
As to “TATTAAATTATATAGACACACATTATATATATATAT [CACACA_site4345]”, the “gcPBM binding intensity (ln)” value was 9.78.
Consider “TACAAACAGACATATACACACAAAAAAAAAATAAAA [CACACA_site2562]”, for which the “gcPBM binding intensity (ln)” value is 9.89.
Then “AAAAAAAAAAAAAACACACACACAAGAGTATATAAA [CACACA_site6580]”, with 11.1.
Then “TAAGACTATTAAAAAATTGAGTACATGAACTGTTCA [GTGCAC_negctrl_site670]”, with 9.41; and “TATAACTTTTTTAATACACACAAATATTTATTTATA [CACACA_site7425]”, with 9.61; and “TATAAATATATATATACACACACATACACAAAAAAA [CACACA_site9191]”, with 10.5.
With “TAATATCATTTATGGGGTACCTCCTATTCTTATTTA [XGTACX_site1839]” the figure was 9.64; with “AATATTAAAAACAAAACACACAAAAAAAAATAAACT [CACACA_site6470]”, 10.2.
In the case of “AGTATACACAAACACACACACACAAAAAAAAAAAAA [CACACA_site8036]”, the “gcPBM binding intensity (ln)” value was found to be 10.7.
With “TATATAAATAGACACACACACACATATAAATAAATA [CACACA_site7855]” the figure was 10.7; with “AAGGAATAATATAAAACACACACATAAATATAAATA [CACACA_site9115]”, 11.4.
With “ATCATAAATATAGCAACACACGGATTACATAAAATA [CACACA_site2796]” the figure was 9.85; with “AACACAGATAAATTAACACACACACCCATATATATA [CACACA_site9310]”, 11.2.
“ATAGACAGCGCACAAACACACAAACACGCACGCACA [CACACA_site6349]”: the “gcPBM binding intensity (ln)” value stood at 10.2.
Turning to “ACCGTGGGAAGACACACACACACACCCACATATATA [CACACA_site333]”, the “gcPBM binding intensity (ln)” value was found to be 11.
Consider “AAAAGAAAATAAGAAACACACAAAAATATATAAAAA [CACACA_site3697]”, for which the “gcPBM binding intensity (ln)” value was found to be 9.99.
Then “CCATTTACATTGTGAAGTACTAAAAAAAAATGTAGA [XGTACX_site7882]”, with 9.48.
For “TTTTATTATTTTTGTTGTACAGTATACTGTATGATT [XGTACX_site5359]”, the “gcPBM binding intensity (ln)” value was determined as 9.69.
Then “TCATAGTATAAACACACACACACACCCATATATATA [CACACA_site8512]”, with 11.
With “CTAAAACAATAAATCACACATACATAGGATAATATA [CACACA_site4247]” the figure was 9.81; with “GGATTTATTATATATACACACATACATATATATATA [CACACA_site8669]”, 9.88.
As to “AATATATACACATGCGCACACACAAGTGGGAAATTT [CACACA_site8527]”, the “gcPBM binding intensity (ln)” value was 10.2.
With “AAAAAAAAAAAACACACACACACACCCATATACATA [CACACA_site2664]” the figure was 11; with “ATAAAGAAACATATATGTACTTATATATATATATAT [XGTACX_site5625]”, 9.69.
Then “ATAAACAATTAACAAACATGCAAATTTTAAATGTGT [TGCATGCA_site919]”, with 9.68; and “CCAACATGCCCACGCACACACAAAAAAAGCATGCAT [CACACA_site4217]”, with 10; and “TTTTTTAAAGCCTGTTCATCATCCTTACCTATCAAC [GTGCAC_negctrl_site452]”, with 9.49.
With “TATTTATTAAAACACACACACACACCCACAAAATAA [CACACA_site241]” the figure was 10.5; with “AAAAAAAAAAAAAACACACACATACACCCAAAAATG [CACACA_site4223]”, 10.3.
Regarding “ATATAAAGAAATTAATTTTTCAACAATAAAAATATA [CACACA_negctrl_site1262]”, the “gcPBM binding intensity (ln)” value was found to be 9.35.
Turning to “AAGTAAAATAAGTATACACACATAAATATATATATA [CACACA_site685]”, the “gcPBM binding intensity (ln)” value was 10.1.
With “AAGAATTATTTTTTATGTACTTATATGTCAATTTTC [XGTACX_site6676]” the figure was 9.68; with “CACCCACCCACATACACACACATACACATATATATA [CACACA_site1722]”, 10.3.
With “CATTTAACATAAATTAAACACACAATATAATACATT [CACACA_site8333]” the figure was 9.73.
On to “ATTAAATACATTAACACACACACAAATATATACATA [CACACA_site2881]”, for which the “gcPBM binding intensity (ln)” value is 10.7.
Then “AACATTATAAGACACACACACACATATATAAATATA [CACACA_site6622]”, with 11.2.
Then “AAAAAGAAAAAACTTACACACATATATACAGACATG [CACACA_site550]”, with 10; and “AAAAAAAAAAAAAACACACACAACACCCATACCTTA [CACACA_site3621]”, with 11.2.
Regarding “TATGTGTATTTATTTGCATGTTGGTTGTATTTTTTC [TGCATGCA_site479]”, the “gcPBM binding intensity (ln)” value was determined as 10.4.
“AAAAAAAACGCACATACACACACACCCATATATATA [CACACA_site9118]”: the “gcPBM binding intensity (ln)” value came to 10.4.
For the sequence “ATTAAATACATTAACACACACACAAATATGTACATA [CACACA_site7372]”, the “gcPBM binding intensity (ln)” value was determined as 11.
Consider “AAAAAAAAAAAAAAAACACACACATACACCCAAAAA [CACACA_site7910]”, for which the “gcPBM binding intensity (ln)” value is 10.5.
For “AGAAGCATACATCAAGCACACACACCCACACCCACA [CACACA_site8014]”, the “gcPBM binding intensity (ln)” value amounted to 11.4.
On to “AAAAAAAAAAAAAAAACACACATACACCCCCACCCA [CACACA_site9117]”, for which the “gcPBM binding intensity (ln)” value worked out at 10.2.
Turning to “AAAAAAATAAATAAGACACACACAAAAAAAAAAAAA [CACACA_site8404]”, the “gcPBM binding intensity (ln)” value is 11.
